Compound activity deposited in PubChem BioAssay by several laboratories.
esBAF inh – SWI/SNF esBAF complex inhibition. mouse ES cells, Bmi1-luciferase knock-in reporter, 24 h; 100% = twice the neutral-well signal. reporter increase, % at 12.5 µM. 350,000 tested, 2% active. AID 602393; in the data active means activation above about 40%;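 further: a rise in the Bmi1 reporter signal indicates esBAF inhibition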
NadD block – inhibitors of Staphylococcus aureus NadD; purified NadD enzyme, colorimetric absorbance read-out; inhibition, % at 20 µM; 360,000 tested, 0.78% active; AID 602399; in the data active means inhibition above about 26%
NR3A LBD binder – NR3A (human) ligand-binding domain modulation | NR3A LBD differential scanning fluorimetry, Tm shift; 0% = protein alone, 100% = glycine-bound protein | Tm shift relative to glycine control, % at 25 µM | 340,000 tested, 2.5% active;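 active means melting temperature shift of at least 10% of the positive control shift, at one fixed dose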
SMARCA2 act – activators of SMARCA2 function; MG213 cells, MMTV-luciferase reporter, dexamethasone, overnight; activation, % at 9.1 µM; 370,000 tested, 1% active; in the data active means activation above about 7.8%
Vif imaging – HIV Vif inhibition. HEK293T cells, Vif self-association by quenched fluorescence, imaging, 24 h. inhibition, % at 7.49 µM. 340,000 tested, 0.35% active; in the data active means inhibition above about 50%, passing the limit was not always enough
SKN-1 block – C. elegans SKN-1 inhibition; C. elegans VP596 Pgst-4::GFP/RFP ratio, acrylamide-induced, 24 h; inhibition, % at 21.8 µM; 360,000 tested, 0.49% active;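 active means interference check ratio from 0.5 to 1.5 plus GFP to RFP signal ratio inhibition reaching or exceeding a fixed threshold, cut at about 30% in these data, passing the limit was not always enough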
NadD conf – confirmation of Staphylococcus aureus NadD inhibitors; shares compounds with NadD block; purified S. aureus NadD, colorimetric enzyme assay; inhibition, % at 20 µM; 2,000 tested, 13% active; AID 624309; in the data active means inhibition mostly above about 42%, no sharp cut-off; inactive means mostly below about 42%
Hits are given with their value. An excerpt weighted towards active compounds, which were near 5.2% of everything screened.

What do the screens show for `Cc1csc(NC(=O)c2cc(-c3ccco3)nc3ccccc23)n1`?
esBAF inh: inactive; NadD block: 75; NR3A LBD binder: inactive; SMARCA2 act: inactive; Vif imaging: inactive; SKN-1 block: inactive; NadD conf: 53

Results for COc1ccccc1-n1c(SCc2cc(=O)oc3cc(O)ccc23)nc2ccccc2c1=O ?
NadD block: 32; NR3A LBD binder: inactive; SMARCA2 act: inactive; Vif imaging: inactive; SKN-1 block: inactive; NadD conf: 58

Results for CC1Cc2ccccc2N1C(=O)CSc1nc2cc3c(cc2cc1C#N)OCO3 (centres undefined) ?
esBAF inh: inactive; NadD block: 35; NR3A LBD binder: inactive; SMARCA2 act: inactive; Vif imaging: inactive; SKN-1 block: inactive; NadD conf: inactive

What do the screens show for `O=C(C[C@H]1C=C[C@@H](NC(=O)C2CC2)[C@@H](CO)O1)NCc1ccncc1`?
esBAF inh: inactive

Results for CC(=O)c1ccc(NC(=O)Nc2ccncc2)cc1 ?
esBAF inh: inactive; NadD block: inactive; NR3A LBD binder: inactive; SMARCA2 act: inactive; Vif imaging: inactive; SKN-1 block: inactive

What do the screens show for `Cc1ccc(S(=O)(=O)N(C)C[C@H]2Oc3c(NC(=O)c4cnccn4)cccc3C(=O)N([C@H](C)CO)C[C@H]2C)cc1`?
esBAF inh: inactive

How did COC(=O)C1=C(O)/C(=C\c2ccc(CNC(=O)C(=O)Nc3ccc(C)cc3)o2)N=C1C do in these assays?
NadD block: 32; NR3A LBD binder: inactive; SMARCA2 act: inactive; SKN-1 block: inactive; NadD conf: inactive

How did COc1cc(C2C(C#N)=C(N)Oc3c2ccc2ccccc32)ccc1OCC(=O)Nc1cccc(C)c1 (centres undefined) do in these assays?
NadD block: 30; NR3A LBD binder: inactive; SMARCA2 act: inactive; Vif imaging: inactive; SKN-1 block: inactive; NadD conf: inactive

How did C#CCn1c(=NC(=O)c2cc(-c3cccs3)nc3ccccc23)sc2cc(S(N)(=O)=O)ccc21 do in these assays?
NadD block: 53; NR3A LBD binder: 15; SMARCA2 act: inactive; Vif imaging: inactive; SKN-1 block: inactive; NadD conf: 55

Results for O=C(Cc1ccc(Cl)cc1)NNC(=O)C(=O)NC1CCCCC1 ?
esBAF inh: inactive; NadD block: inactive; NR3A LBD binder: inactive; SMARCA2 act: inactive; Vif imaging: inactive; SKN-1 block: inactive

What do the screens show for `Cc1cccc(-n2nc3c(c2NC(=O)c2ccc(Br)o2)CSC3)c1`?
esBAF inh: inactive; NadD block: 44; NR3A LBD binder: inactive; SMARCA2 act: inactive; Vif imaging: inactive; SKN-1 block: inactive; NadD conf: 65

Results for COc1c(C(O)CC(C)C)ccc2c1C(=O)OCc1cc(C)cc(O)c1O2 (centres undefined) ?
esBAF inh: inactive; NadD block: 92; NR3A LBD binder: inactive; SMARCA2 act: inactive; Vif imaging: inactive; SKN-1 block: inactive; NadD conf: inactive

How did COc1ccccc1Nc1nc(-c2ccccc2O)nc2ccccc12 do in these assays?
NadD block: inactive; NR3A LBD binder: inactive; SMARCA2 act: inactive; Vif imaging: inactive; SKN-1 block: inactive

What do the screens show for `CN(C)C(=O)[C@@H]1[C@@H](CO)[C@@H]2Cn3c(ccc(-c4ccccc4F)c3=O)[C@@H]2N1C(=O)c1cnccn1`?
esBAF inh: inactive

What do the screens show for `CC(C)C(=O)Nc1ccc2c(c1)C(=O)N(C)[C@@H]1CC[C@@H](CC(=O)N[C@@H](C)c3ccccc3)O[C@@H]1CO2`?
esBAF inh: inactive

Results for Cc1ncc(CO)c2c1Oc1nc(-c3ccccc3)nc(SCC(=O)Nc3cccc(O)c3)c1C2 ?
esBAF inh: inactive; NadD block: 43; NR3A LBD binder: inactive; SMARCA2 act: inactive; Vif imaging: inactive; SKN-1 block: inactive; NadD conf: 39
